This is an account of results in PubChem BioAssay AID1508600 (Functional Genomics Laboratory (NCATS/FGL), 2020).

Out of some 53,000 sequences screened, about 3,700 (7%) were called active.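 How the source made its calls: active means gene knockdowns whose robust z-score for IL-1 alpha signal is at least 2 or at most -2, so actives lie on both sides; inactive means the rest.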 Many of the other results were omitted from the sample, so actives are more common in it than they were.

This test can be described thus: Components of the Cytosolic LPS Sensing Pathway: Gene Identification via Genome-wide siRNA Screen.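 Further: robust z of the log signal after scaling to non-targeting control siRNA wells of the plate.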 The note with it: RAW264.7 macrophages, IL-1a HTRF, actives lie on both sides, screened at 100 nM (by protocol), cells primed 5 h with Pam3CSK4 first. An outline of the steps:
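RAW264.7 mouse macrophages reverse-transfected with single siRNAs (100 nM final) for 48h, primed with Pam3CSK4 for 5 hours, then transfected with LipidA for 24 hour. Supernatant IL-1a read by HTRF; values normalized to negative-control median, log-transformed robust z-scores.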
Background: In TR-FRET formats the signal depends on donor and acceptor labels being close together.
In the case of GCACUUUACGAGUAUGUAATT against Gnl1, the z-score was -1.74 (inactive).

Consider GUUACAGCUGCCUUUGUUUTT against Olfr893, for which the z-score is -2.49 (active).

With GCUAAUGACACCACUUUUGTT against Aldh9a1, the z-score is -0.379 (inactive).

In the case of GGAGCAUCAUUUUAACACUTT against Tubd1, the z-score was 0.925 (inactive).

With GGAAAAUUCAGGAAGUUUGTT against Magi3, the z-score was 0.489 (inactive).

With GGACGUGAAUGUGUUUGACTT against Cyp26b1, the z-score is 0.795 (inactive).

In the case of GAUGGUCCAGAGCGACUUCTT against Pou3f3, the z-score was 2.14 (active).

Turning to GGGAUCAGAACAAGUAUAATT against Klc1, the z-score is 0.257 (inactive).

Take GGAACUGGAUCAAGAAUUUTT against Hhat: the z-score is 0.0393 (inactive).

As to GCUCAUGUUGCACUGGAAATT against Ulbp1, the z-score was 1.22 (inactive).

Consider CCUGUCCUGAUGGUGAAACTT against Serpinb3c, for which the z-score was 0.619 (inactive).

CCGUACAUCGAGAAAUACATT against Hal: the z-score was 2.36 (active).

GGAAAGUGUGUGUUAUAUUTT against Zfp358: the z-score is 1.98 (inactive).

Consider CCAUCUCUCCAAAGGGCUGTT against Olfr32, for which the z-score was 0.056 (inactive).

For GGAAAGACCACCAAAUCCCTT against Dpy30, the z-score is 1.48 (inactive).

As to GGUAUCCUCUCUUGUCUUGTT against Clec9a, the z-score is -0.0393 (inactive).

GCUAGACCUCACUGUUUUUTT against Sprr2i: the z-score is 1.03 (inactive).

With GGUUAUGUGUUCCAUAGAUTT against Pcdhb13, the z-score was 0.248 (inactive).

On to GGUCAGGCUGAGGAAUUCATT against Cyp2s1, for which the z-score is -0.562 (inactive).

As to GGACAGUGUCUAGAUAUUGTT against Fbln5, the z-score is -1.18 (inactive).

On to CCUGAAAGAUGCUCUCUAUTT against Inpp4b, for which the z-score is 4.27 (active).

For GGAUUUGGCAACAGACUUUTT against Ryr2, the z-score is -0.391 (inactive).

Take GGUCUUCUAAGAAAUUUUGTT against Fmnl2: the z-score was 0.407 (inactive).

Consider GGCCUUCAUGGAUUAUACCTT against Serpinb9, for which the z-score is 2.09 (active).

Consider GGCAUGCCUGUUGCUAUGATT against Cyp3a44, for which the z-score is 0.182 (inactive).

Consider GGGAUUCAUACUACUUAACTT against Olfr304, for which the z-score was 1.32 (inactive).

Regarding GGCUUGAAUAUUAAAGUGATT against Arhgef19, the z-score was -0.505 (inactive).

For GCACCUUCAACCAACAAGGTT against Dph3, the z-score is -0.311 (inactive).

Regarding GCAGAGCAUGCCUUACUGUTT against Eif4ebp1, the z-score was 4.39 (active).

As to GGGAGAAAAAGGCAUUUUUTT against Them5, the z-score is 0.46 (inactive).

Consider GCGAGUGCUUGGCUAUUAUTT against Ckap2, for which the z-score is -0.234 (inactive).

For GCGAUCAGUACUGAAGGAATT against Siglecf, the z-score was -1.27 (inactive).

As for GGAUGUCACAUGACAGUUUTT against Tmprss4, the z-score was 0.563 (inactive).

On to GGACGAUUUAAGGAUUUUUTT against Dcun1d1, for which the z-score is -2.4 (active).

In the case of GGCGCAUUACCAGAGCUUCTT against Tnpo2, the z-score was -0.425 (inactive).

As to CCGAUAAAAGAUGACCUCATT against D17H6S56E-5, the z-score was -0.241 (inactive).

As to GGUCAAAGAUGCUAUAAAATT against Olfr993, the z-score was -0.843 (inactive).

Turning to GGUGUGUGCAGGACUAAAUTT against Cacng3, the z-score is 0.955 (inactive).

Turning to GGGAGCAAAUGUAAUUUAUTT against Tbpl1, the z-score was 0.842 (inactive).

Turning to GGGUCUUAUGGAAGUGUUUTT against Stk3, the z-score is 7.27 (active).

GCUUAUUUCGCCUAUGUGGTT against Slc24a2: the z-score was -1.11 (inactive).

For the sequence GCUCCAACUACAUUGACUATT against Olfr1410, the z-score was -0.396 (inactive).

For “CCGGGAAAGAACUCCUAAGTT against Wnt8b”, the z-score is 0.0331 (inactive).

Turning to GGGCUCUACUAUUUUUUUUTT against Polh, the z-score was -2.68 (active).

Regarding GGAAGUUCCACGUUAUUGUTT against Eif2b2, the z-score was -1.3 (inactive).

Regarding CGUGAAUCACUAUACAUAATT against A630052C17Rik, the z-score was -1.39 (inactive).

Regarding GGUUCAGAAGUCUAUGUCUTT against Ufsp1, the z-score is 0.866 (inactive).

In the case of GCAGGUGAAAAGCAAUCCUTT against Prss27, the z-score was 1.03 (inactive).

GGAUAACGUAAUGAAGAUCTT against Fgfr1: the z-score was -0.866 (inactive).

For GGGUUUGAGUGCUGUGAAGTT against Ap4s1, the z-score is -2.66 (active).

Turning to GGUGACUGACAACCAGACATT against Dkkl1, the z-score is -0.171 (inactive).

In the case of GGUAGAGGUUAUAUAGGCATT against Ms4a6d, the z-score was 0.282 (inactive).

For UGUUACUGGACUCUCCACATT against Olfr320, the z-score is 0.372 (inactive).

For GGUUGAUGCCAUGAAGUCCTT against Acyp2, the z-score is -1.22 (inactive).

For GGUUUACCAGGAAAAUUGATT against Txnrd3, the z-score is -1.09 (inactive).

As for GGUUUAUACUCAUAACCUGTT against Kifbp, the z-score is 2.03 (active).

As for GGAUUGACAGUGGUCUAUATT against Copz1, the z-score is -0.294 (inactive).

With GGGAAAAUAUCAAGUGUAGTT against Tmem60, the z-score is 0.567 (inactive).

In the case of GCCACCCACCUAAAAUCAATT against Rcsd1, the z-score is -0.216 (inactive).

GGAGGUUGUGAUCUUGAAATT against Tbc1d23: the z-score is -0.000244 (inactive).

With GCUGACCACUUCAAGGUUGTT against Lgals3, the z-score was 0.468 (inactive).

For the sequence GCAGAAUUGAAGCUGGAAUTT against Stag1, the z-score is 2.49 (active).

For GCCUUUGCAUGGCAGUCUATT against Zfp825, the z-score is -0.716 (inactive).

Regarding GCGAGUUUUUGGAUGGUAGTT against Slc4a3, the z-score was 0.243 (inactive).

On to GCUGGCUAUACUUUACAACTT against Prkg1, for which the z-score is 2.11 (active).

Take GGACCUUCCUACGAGAAAATT against Tm2d2: the z-score is 0.0894 (inactive).

Turning to GCUCAAUUGUGGAGCAGUCTT against Cd5l, the z-score is -0.247 (inactive).

Regarding GGGAUUUUCAGGGAGAUUUTT against Plekho1, the z-score is 1.46 (inactive).

GGCUGUGAUUGGCAAUCUATT against 6430548M08Rik: the z-score was -3.04 (active).

For GCAACACAAGUCAUGAAGUTT against Gabpb2, the z-score was 0.628 (inactive).

Regarding GGACAAAUUGUAUGGCGAATT against Hecw2, the z-score was -0.402 (inactive).

GGGCUAUCUUCUGAUUGGCTT against Zp3r: the z-score was -2.45 (active).

Turning to CGUACUGGUACGGAAGCGUTT against Adck1, the z-score was 0.279 (inactive).

On to GGCCAUCACUAUUAGCCUCTT against Vmn1r70, for which the z-score is -0.214 (inactive).

On to GGCUGUGCAAGCAAAACCUTT against Mad1l1, for which the z-score was -1.43 (inactive).

In the case of GGCAUUUCAACUGGACCCATT against Lamb1, the z-score is -2 (active).

For the sequence GGAAGAUACGUGCAAAAUGTT against Rbms2, the z-score is -0.562 (inactive).

On to GCAUGAUCGUGUUUGUUUATT against Srpk2, for which the z-score was 0.722 (inactive).

Turning to GGCUGGUGAAAGUCAAGGUTT against Arid4a, the z-score is 0.503 (inactive).

For the sequence GGGUCUCUAUGGAAUCAAUTT against Ldha, the z-score is 2.83 (active).

As for GUGCUCUAUGUCUUCACUGTT against Ltb4r2, the z-score was -1 (inactive).

Turning to GGAUGAAGAAAACUGGCUUTT against Tsx, the z-score was -0.764 (inactive).

Take GGAUCUGAAGGUGAUGUCATT against H2-Q10: the z-score is -2.72 (active).

Turning to GCUCUCAUCAGACUUCGAGTT against Zfp202, the z-score is 0.0887 (inactive).

Consider GCAACGUGAAACAUAUUCUTT against Cpb1, for which the z-score is 1.69 (inactive).

Take CGAAGGCUUUUGAAUUCAATT against Pcdh17: the z-score was 0.41 (inactive).

As to GAGACAAUGCAGCAAAAUCTT against Gm839, the z-score was -1.13 (inactive).

Take GCUAUUGGGACUUAGAACATT against Slc26a9: the z-score was 0.191 (inactive).

Take GGUGUCUUAUGAGCAAUAUTT against Pdcd6: the z-score was -1.12 (inactive).

On to GGGAAUAUGUGAAACAGACTT against Syk, for which the z-score is -0.229 (inactive).

For GGUUAUUAAGGAUAAACUGTT against Cops5, the z-score is 2.28 (active).

GGAGAUCCUAGGCUUGAACTT against Vsx2: the z-score was 0.279 (inactive).

With GCCGUUCAUUUCAACCGUGTT against Wdr5, the z-score was -0.0339 (inactive).

On to GCAGCCUAUUACCUCAGACTT against Nwd2, for which the z-score is 1.02 (inactive).

Turning to GCGUAUAAGCUCAGUAGACTT against Phlpp1, the z-score was 1.06 (inactive).

In the case of GAGAUAAGAUGGGAAAAAATT against Ssbp2, the z-score is -0.338 (inactive).

On to GGUGGAGAAACAAAUUAGUTT against Rab9, for which the z-score is 1.47 (inactive).

On to GGAAAAACUGGUCUAUCAATT against Polr3f, for which the z-score is 1.47 (inactive).

For the sequence GGACAUUUUAGUUGUCUUGTT against Slc38a4, the z-score is -0.607 (inactive).

Consider GGUGAUUACUCUUAUGUGATT against Slc7a8, for which the z-score was -0.663 (inactive).

For GGACAAGUCGAAGAGUGAGTT against Ing1, the z-score was -2.26 (active).

Take GCUGACUUCACAUUUGGCUTT against Mms19: the z-score is -0.24 (inactive).

In the case of GCGGCUACGUGUUUGACUATT against Csnk1g2, the z-score was -0.735 (inactive).

For GGAACAGUUACUUGAGAGUTT against Zfp786, the z-score was 0.759 (inactive).

Take GAUAUAAAGCCUUCAACACTT against Olfr912: the z-score was -1.48 (inactive).

As to GGAAACAAGGGACUCUGUATT against Col4a4, the z-score is 0.906 (inactive).

As to GGACUCUGAUCUCUAUCAGTT against Tac2, the z-score is -0.357 (inactive).

Turning to CCAAAAGUCACGUUUCUCATT against Per2, the z-score was -2.09 (active).
